Hit rate of the full screen: of about 53,000 sequences, about 3,700 (7%) were called active.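 The calls were made as follows: active = gene knockdowns whose robust z-score for IL-1 alpha signal is at least 2 or at most -2, so actives lie on both sides; inactive = the rest.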 Only a selection was taken, and actives are over-represented in it overall.

The assay can be described thus: Components of the Cytosolic LPS Sensing Pathway: Gene Identification via Genome-wide siRNA Screen.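 Also: robust z of the log signal after scaling to non-targeting control siRNA wells of the plate.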 As to conditions: RAW264.7 macrophages, IL-1a HTRF, actives lie on both sides, screened at 100 nM (by protocol), cells primed 5 h with Pam3CSK4 first. The gist of the method:
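RAW264.7; siRNA 100 nM final, RNAiMAX, 48h 37 degrees C; Pam3CSK4 5 h; LipidA + TransIT-TKO 24 h; IL-1a HTRF; CellTiter-Glo viability; robust z vs negative-control median.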
A general note: TR-FRET usually uses a lanthanide donor and a delayed reading to cut background.
GGGAAAAUUCCAGAAUUGUTT against Serpinb9c: the z-score is -1.37 (inactive). For the sequence GGAUCUCGAGCUGACAGAATT against Arhgap33os, the z-score was 1.31 (inactive). GGCAAAGUAUAAAGAAGUATT against Gkap1: the z-score is 2.23 (active).

Turning to GGACAUCAUUACAAAGAUGTT against Rgs6, the z-score was -0.608 (inactive). As for GGAUUCUGAGUGUACGUUUTT against Zfp28, the figure is 0.0227 (inactive). In the case of GGAAAUUGCUCAAAAAAGGTT against Asb3, the z-score is 0.725 (inactive). As for GGACUGUGACAUAUUCUUUTT against Zfp54, the figure is 2.74 (active). With GCAGUGUAUACCUGGGCUATT against 1700001C19Rik the figure was 0.388 (inactive); with GGAAAUUUCAGUCGAACAGTT against Arhgap31, 0.333 (inactive).

As for CCAGAUUGUGUUCACGAUGTT against Rasgrf2, the z-score is 0.888 (inactive).

Take GCACUGAACUUUCCUGACCTT against Ppdpf: the z-score is 1.78 (inactive). With GGAAGUUUGCUCAAUCUCATT against Jarid2 the figure was 1.12 (inactive); with GGAUAAGAUAAUGUCUGUGTT against Olfr716, -1.73 (inactive). Consider AUUCGGGAAAAUUUUAGACTT against Rbfox3, for which the z-score was -0.171 (inactive).

Turning to GGAUAACCAACAAGGUUUUTT against Mgst1, the z-score is 0.701 (inactive).

For GGGCUUCAACACUGAGAAGTT against Arl4d, the z-score was -1.04 (inactive). With CGAAAUCCUAGUUUCGUCCTT against Spns1 the figure was 3.29 (active). As for “GGAAAUGACGACUACCAAGTT against Tspyl4”, the figure is 2.74 (active); as for GCAACCAUUUAAGAAGACCTT against Tnfrsf9, -0.301 (inactive). As for GGUCAAUGCUACUAAUGAATT against Ankrd61, the figure is 0.661 (inactive); as for GGAAGUUGUUGGGAACUUCTT against Afmid, -0.401 (inactive). GGGAAAUCUAUUUUUGUGATT against Mob3c: the z-score was -1.77 (inactive).

With GGCUUACAGUUCCAUAUGGTT against Olfr401, the z-score is -1.11 (inactive). With UACUAGCAGAUUAACCACCTT against H2bc4 the figure was -0.192 (inactive).

Regarding GGUUCAAUGCUCCCUUCGATT against Ghrl, the z-score was 0.712 (inactive). As for GGCUUUUGGUCUGAGAUGCTT against Snf8, the figure is -2.04 (active); as for CGUUUCCUGCUCAAAUCCUTT against Abhd2, -1.17 (inactive). As for GGAACCAGAUCUCAUGCCCTT against Endov, the figure is -1.47 (inactive).

GGUUGGAAAUUGGACAGGATT against Col6a3: the z-score was 2.22 (active). With GGAGCUACACACAUAGGAATT against Clec2h the figure was 0.891 (inactive).

The values are drawn from PubChem BioAssay AID1508600 (Functional Genomics Laboratory (NCATS/FGL), 2020).
